In PubChem BioAssay (Tox21):
Values joined by “and” are separate entries in the source; they are usually repeats but may differ in a detail not shown here. Equal entries are not always repeated. Results filed as inconclusive are left out. Active and inactive are the calls of the source. Unless noted, calls follow the shape of the full dose curve.

What was measured:
[1] = qHTS assay to identify small molecule agonists of the sonic hedgehog signaling (Shh) pathway (AID 1259368); also: nearly all actives have a fitted effect of over 15% in size; also: potency is read from the fitted curve at half-maximal effect
Outline: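 Cells of a mouse NIH/3T3 clone stably expressing luciferase under the Gli1 transcriptional response element are exposed to test chemicals for 24 hr at 37 C. Pathway activation is detected as a rise in luminescence.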

[2] = qHTS assay to identify small molecule antagonists of the sonic hedgehog signaling (Shh) pathway (AID 1259369); also: nearly all actives have a fitted effect of over 45% in size; also: potency is read from the fitted curve at half-maximal effect
Outline: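 Cells are plated and held 4hr at 37 C, compounds (DMSO) are pinned in, conditioned medium is added to stimulate the pathway, and after 24hr luciferase reagent is added for 30min before luminescence is read.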

[3] = qHTS assay to identify small molecule agonists of the androgen receptor (AR) signaling pathway in the presence of an antagonist - cell viability counter screen (AID 1259379; active = well fitted curve in the direction sought with a large enough effect in the repeat runs; an effect the other way counts as inactive or inconclusive; also: nearly all actives have a fitted effect of over 25% in size; also: potency is read from the fitted curve at half-maximal effect)
Outline: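 Cytotoxicity is assessed by CellTiter-Fluor in MDA-kb2 cells carrying an MMTV-driven luciferase reporter. Cells receive 3.0uM nilutamide plus compounds at 15 concentrations and incubate 16 hr at 37C without CO2 before fluorescence reading.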

[4] = qHTS assay to identify small molecule agonists of the estrogen receptor beta (ER-beta) signaling pathway - cell viability counter screen (AID 1259380; active = well fitted curve in the direction sought with a large enough effect in the repeat runs; an effect the other way counts as inactive or inconclusive; also: nearly all actives have a fitted effect of over 30% in size; also: potency is read from the fitted curve at half-maximal effect)
Outline: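 Cytotoxicity is measured in parallel with the reporter screen: after 16 hr compound exposure at 37C and a 2 hr LiveBLAzer step, CellTiter-Glo is added to the same ER-beta-UAS-bla HEK293T wells and luminescence read after 30 min.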

[5] = qHTS assay to identify small molecule antagonists of the estrogen receptor beta (ER-beta) signaling pathway - cell viability counter screen (AID 1259382; active = well fitted curve in the direction sought with a large enough effect in the repeat runs; an effect the other way counts as inactive or inconclusive; also: nearly all actives have a fitted effect of over 55% in size; also: potency is read from the fitted curve at half-maximal effect)
Outline: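 Cytotoxicity counter screen multiplexed with the beta-lactamase antagonist assay: GripTite HEK293T ER-beta-bla cells were treated 16 hr with test chemicals in the presence of 1nM 17-beta-estradiol, and viability was measured by CellTiter-Glo.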

[6] = target: Estrogen receptor (Homo sapiens) (UniProt P03372); experiment: qHTS assay to identify small molecule agonists of the estrogen receptor alpha (ER-alpha) signaling pathway in the presence of an antagonist (AID 1259383); also: top concentration of the series differs between compounds; nearly all actives have a fitted effect of over 15% in size
Estrogen receptor (Homo sapiens), sequence (P03372 whole entry, looked up): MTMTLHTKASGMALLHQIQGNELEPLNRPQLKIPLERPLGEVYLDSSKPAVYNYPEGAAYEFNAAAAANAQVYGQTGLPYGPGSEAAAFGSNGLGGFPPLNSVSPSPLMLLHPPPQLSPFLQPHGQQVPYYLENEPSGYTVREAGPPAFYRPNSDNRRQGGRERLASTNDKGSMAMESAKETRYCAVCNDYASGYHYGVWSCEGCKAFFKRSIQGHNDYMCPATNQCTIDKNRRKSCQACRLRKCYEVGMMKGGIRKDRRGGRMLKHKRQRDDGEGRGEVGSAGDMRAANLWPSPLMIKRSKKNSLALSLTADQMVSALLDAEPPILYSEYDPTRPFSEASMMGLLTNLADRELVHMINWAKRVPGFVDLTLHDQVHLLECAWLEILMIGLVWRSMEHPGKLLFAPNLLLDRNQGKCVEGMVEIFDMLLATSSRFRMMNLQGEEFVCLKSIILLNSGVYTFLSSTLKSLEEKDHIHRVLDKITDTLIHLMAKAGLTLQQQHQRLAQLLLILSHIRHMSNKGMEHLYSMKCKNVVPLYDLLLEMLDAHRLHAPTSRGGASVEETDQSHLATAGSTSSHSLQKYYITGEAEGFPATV
Outline: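 Agonist-mode confirmation in the presence of the ER antagonist ICI-182,780 at 10.0nM final. Breast-derived VM7Luc4E2 reporter cells were exposed to compounds for 22hr, and ERE-driven luciferase was quantified by luminescence.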

[7] = qHTS assay to identify small molecule agonists or antagonists of the thyroid stimulating hormone receptor (TSHR) signaling pathway - wild type cell line counter screen (AID 1259384)
Outline: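 Counter screen in untransfected Hek293: compounds (15-point titration, triplicate) plus phosphodiesterase inhibitor Ro20-1724 added after 18 h plating; 30 min RT. Intracellular cAMP via competitive d2/cryptate immunoassay, 1 h incubation.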

[8] = target: Thyrotropin receptor (Homo sapiens) (UniProt P16473); experiment: qHTS assay to identify small molecule antagonists of the thyroid stimulating hormone receptor (TSHR) signaling pathway (AID 1259385); also: nearly all actives have a fitted effect of over 20% in size; also: potency is read from the fitted curve at half-maximal effect
Thyrotropin receptor (Homo sapiens), sequence (P16473 whole entry, looked up): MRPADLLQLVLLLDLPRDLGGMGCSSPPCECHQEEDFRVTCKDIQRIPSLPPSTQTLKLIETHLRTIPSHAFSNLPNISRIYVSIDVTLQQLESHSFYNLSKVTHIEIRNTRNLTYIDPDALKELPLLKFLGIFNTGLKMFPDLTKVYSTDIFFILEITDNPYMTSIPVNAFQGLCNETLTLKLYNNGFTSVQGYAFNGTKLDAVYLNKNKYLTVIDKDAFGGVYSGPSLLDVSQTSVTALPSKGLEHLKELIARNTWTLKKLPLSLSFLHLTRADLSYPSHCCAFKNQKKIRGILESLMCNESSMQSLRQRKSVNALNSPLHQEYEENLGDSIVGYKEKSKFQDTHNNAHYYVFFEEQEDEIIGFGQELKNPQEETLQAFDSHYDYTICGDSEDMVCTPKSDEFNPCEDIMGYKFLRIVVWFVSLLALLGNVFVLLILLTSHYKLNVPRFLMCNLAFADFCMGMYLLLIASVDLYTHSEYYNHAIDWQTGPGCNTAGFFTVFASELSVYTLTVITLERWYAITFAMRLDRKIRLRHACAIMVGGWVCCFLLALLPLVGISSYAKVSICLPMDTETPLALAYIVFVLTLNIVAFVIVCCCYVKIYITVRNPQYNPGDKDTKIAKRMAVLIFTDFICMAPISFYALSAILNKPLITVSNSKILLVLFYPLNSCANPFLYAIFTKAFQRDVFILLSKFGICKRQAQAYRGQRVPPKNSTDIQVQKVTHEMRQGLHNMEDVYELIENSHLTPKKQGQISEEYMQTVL
Outline: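 Antagonist mode: compound-treated TSHR-expressing HEK293 cells were stimulated with 1.5 ng/mL TSH (final) in presence of Ro20-1724 for 30 min at RT. HTRF cAMP detection after 1 h; each compound tested at 15 concentrations, triplicate.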

[9] = qHTS assay to identify small molecule agonists of the estrogen receptor alpha (ER-alpha) signaling pathway in the presence of an antagonist - cell viability counter screen (AID 1259386; active = well fitted curve in the direction sought with a large enough effect in the repeat runs; an effect the other way counts as inactive or inconclusive;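 also: cells exposed to compounds for 22 h at 37 °C before the viability read; nearly all actives have a fitted effect of over 30% in size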; also: potency is read from the fitted curve at half-maximal effect)
Outline: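 Cytotoxicity was measured in parallel with the ERE-luciferase agonist screen, in the same wells. The cells were VM7Luc4E2, which endogenously express ER-alpha, and treatment was with compounds plus 10.0nM ICI-182,780 for 22hr.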

[10] = target: Progesterone receptor (Homo sapiens) (UniProt P06401); experiment: qHTS assay to identify small molecule agonists of the progesterone receptor (PR) signaling pathway (AID 1346784); also: nearly all actives have a fitted effect of over 30% in size
Progesterone receptor (Homo sapiens), sequence (P06401 whole entry, looked up): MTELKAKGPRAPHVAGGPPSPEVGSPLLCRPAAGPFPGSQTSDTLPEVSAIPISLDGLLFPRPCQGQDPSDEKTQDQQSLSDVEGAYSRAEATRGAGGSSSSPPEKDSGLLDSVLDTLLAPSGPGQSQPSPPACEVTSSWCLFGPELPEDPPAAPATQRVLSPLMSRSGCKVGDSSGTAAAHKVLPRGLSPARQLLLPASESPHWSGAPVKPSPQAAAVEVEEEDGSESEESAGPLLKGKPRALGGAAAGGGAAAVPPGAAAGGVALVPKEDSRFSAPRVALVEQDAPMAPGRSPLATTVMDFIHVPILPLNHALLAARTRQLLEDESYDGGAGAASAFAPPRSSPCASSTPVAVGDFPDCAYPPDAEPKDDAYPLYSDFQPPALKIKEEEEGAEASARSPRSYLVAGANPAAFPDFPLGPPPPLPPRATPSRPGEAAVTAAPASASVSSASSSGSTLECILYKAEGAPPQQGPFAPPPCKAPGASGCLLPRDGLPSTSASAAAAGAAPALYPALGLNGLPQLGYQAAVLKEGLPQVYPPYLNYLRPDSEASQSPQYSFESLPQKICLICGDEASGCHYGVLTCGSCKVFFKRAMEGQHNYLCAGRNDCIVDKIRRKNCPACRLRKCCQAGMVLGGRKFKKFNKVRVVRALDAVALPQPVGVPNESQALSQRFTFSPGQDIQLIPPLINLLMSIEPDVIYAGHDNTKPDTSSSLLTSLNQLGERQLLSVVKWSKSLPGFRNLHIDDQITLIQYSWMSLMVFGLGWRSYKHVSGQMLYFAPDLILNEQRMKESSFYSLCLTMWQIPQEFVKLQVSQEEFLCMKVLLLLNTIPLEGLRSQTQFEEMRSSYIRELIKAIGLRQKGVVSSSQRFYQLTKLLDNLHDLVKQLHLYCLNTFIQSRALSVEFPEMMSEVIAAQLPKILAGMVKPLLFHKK
Outline: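 Agonist qHTS: compounds pinned onto 3,000 PR-UAS-bla HEK 293T cells per well in charcoal-stripped serum medium, 16hr at 37C, then beta-lactamase activity measured by LiveBLAzer FRET fluorescence after 2 hours at room temperature.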

[11] = target: Progesterone receptor (Homo sapiens) (UniProt P06401); experiment: qHTS assay to identify small molecule antagonists of the progesterone receptor (PR) signaling pathway (AID 1346795; active = well fitted inhibition curve with a large enough effect in the signal ratio in the repeat runs, not every such curve was filed as active; the % refers to the signal ratio; also: potency is read from the fitted curve at half-maximal effect)
Outline: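 Antagonist mode with agonist R5020 at 1 nM final and 16 hr incubation at 37C. Reporter was beta-lactamase driven by UAS in HEK293T (PR-UAS-bla), 2% charcoal-stripped serum; signal from LiveBLAzer FRET substrate, 2 hr at room temperature.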

[12] = qHTS assay to identify small molecule antagonists of the progesterone receptor (PR) signaling pathway - cell viability counter screen (AID 1346798; active = well fitted curve in the direction sought with a large enough effect in the repeat runs; an effect the other way counts as inactive or inconclusive; also: nearly all actives have a fitted effect of over 50% in size; also: potency is read from the fitted curve at half-maximal effect)
Outline: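 Cytotoxicity read as CellTiter-Glo luminescence (30 min, room temperature) in the same wells as the beta-lactamase readout. HEK293T PR-UAS-bla cells in charcoal-stripped 2% FBS received compound and R5020, then 16 h at 37C, 5% CO2.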

[13] = qHTS assay to identify small molecule agonists of the progesterone receptor (PR) signaling pathway - cell viability counter screen (AID 1346799); also: nearly all actives have a fitted effect of over 45% in size; also: potency is read from the fitted curve at half-maximal effect
Outline: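 Cytotoxicity measured by CellTiter-Glo luminescence (30 min, RT) in the same wells as the PR beta-lactamase agonist read. Those HEK293T cells had 16 h compound treatment at 37 C in 2% charcoal-stripped FBS medium.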

[14] = qHTS assay to identify small molecule antagonists of the TGF-beta/Smad signaling pathway - cell viability counter screen (AID 1346824; active = well fitted curve in the direction sought with a large enough effect in the repeat runs; an effect the other way counts as inactive or inconclusive; also: nearly all actives have a fitted effect of over 50% in size)
Outline: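 Cytotoxicity counter-screen run in the same wells as the beta-lactamase Smad reporter read: CellTiter-Glo luminescence after 30 min at room temperature. HEK 293T SBE-bla cells had 5 hr compound exposure at 37 C with TGF-beta1 (0.25 ng/mL stock).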

[15] = qHTS assay to identify small molecule agonists of the TGF-beta/Smad signaling pathway - cell viability counter screen (AID 1346829; active = well fitted curve in the direction sought with a large enough effect in the repeat runs; an effect the other way counts as inactive or inconclusive; also: top concentration of the series differs between compounds; nearly all actives have a fitted effect of over 45% in size)
Outline: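 Compound-treated SBE-bla HEK 293T cells (5 hr, 37 C) were assessed for viability with CellTiter-Glo in parallel with the reporter read.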

[16] = qHTS assay to identify small molecule agonists of the TGF-beta/Smad signaling pathway (AID 1346859; active = well fitted activation curve with a large enough effect in the signal ratio in the repeat runs, not every such curve was filed as active; the % refers to the signal ratio; also: series mostly up to about 77 µM)
Outline: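 Fluorescence (ex 405 nm; em 460 and 530 nm) was read 2 h after LiveBLAzer FRET substrate at RT. The preceding compound treatment of overnight-plated SBE-bla HEK293T cells lasted 5 h at 37 C.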

[17] = target: Thyrotropin-releasing hormone receptor (Homo sapiens) (UniProt P34981); experiment: qHTS assay to identify small molecule antagonists of the thyrotropin-releasing hormone receptor (TRHR) signaling pathway (AID 1346877; active = well fitted inhibition curve with a large enough effect in the repeat runs, not every such curve was filed as active; also: series mostly up to about 51 µM)
Thyrotropin-releasing hormone receptor (Homo sapiens), sequence (P34981 whole entry, looked up): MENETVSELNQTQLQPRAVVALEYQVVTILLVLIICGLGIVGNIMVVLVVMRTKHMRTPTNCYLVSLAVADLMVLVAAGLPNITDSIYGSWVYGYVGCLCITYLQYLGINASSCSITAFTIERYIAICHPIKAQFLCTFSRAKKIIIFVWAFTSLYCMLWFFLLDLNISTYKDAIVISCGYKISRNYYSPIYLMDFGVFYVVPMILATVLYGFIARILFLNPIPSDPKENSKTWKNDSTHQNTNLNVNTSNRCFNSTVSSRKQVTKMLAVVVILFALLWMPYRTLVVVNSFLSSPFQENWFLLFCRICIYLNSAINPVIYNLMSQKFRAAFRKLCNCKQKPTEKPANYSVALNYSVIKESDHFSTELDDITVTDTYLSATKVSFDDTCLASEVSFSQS
Outline: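 Antagonism is measured as suppression of the calcium response to 1 nM TRH in TRHR-HEK293 cells that have been dye-loaded for 2 h at 37 °C after overnight plating. Each compound is tested at 15 concentrations in triplicate.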

[18] = target: Androgen receptor (Homo sapiens) (UniProt P10275); experiment: qHTS assay to identify small molecule agonists of the androgen receptor (AR) signaling pathway in the presence of an antagonist (AID 1259381); also: nearly all actives have a fitted effect of over 15% in size
Androgen receptor (Homo sapiens), sequence (P10275 whole entry, looked up): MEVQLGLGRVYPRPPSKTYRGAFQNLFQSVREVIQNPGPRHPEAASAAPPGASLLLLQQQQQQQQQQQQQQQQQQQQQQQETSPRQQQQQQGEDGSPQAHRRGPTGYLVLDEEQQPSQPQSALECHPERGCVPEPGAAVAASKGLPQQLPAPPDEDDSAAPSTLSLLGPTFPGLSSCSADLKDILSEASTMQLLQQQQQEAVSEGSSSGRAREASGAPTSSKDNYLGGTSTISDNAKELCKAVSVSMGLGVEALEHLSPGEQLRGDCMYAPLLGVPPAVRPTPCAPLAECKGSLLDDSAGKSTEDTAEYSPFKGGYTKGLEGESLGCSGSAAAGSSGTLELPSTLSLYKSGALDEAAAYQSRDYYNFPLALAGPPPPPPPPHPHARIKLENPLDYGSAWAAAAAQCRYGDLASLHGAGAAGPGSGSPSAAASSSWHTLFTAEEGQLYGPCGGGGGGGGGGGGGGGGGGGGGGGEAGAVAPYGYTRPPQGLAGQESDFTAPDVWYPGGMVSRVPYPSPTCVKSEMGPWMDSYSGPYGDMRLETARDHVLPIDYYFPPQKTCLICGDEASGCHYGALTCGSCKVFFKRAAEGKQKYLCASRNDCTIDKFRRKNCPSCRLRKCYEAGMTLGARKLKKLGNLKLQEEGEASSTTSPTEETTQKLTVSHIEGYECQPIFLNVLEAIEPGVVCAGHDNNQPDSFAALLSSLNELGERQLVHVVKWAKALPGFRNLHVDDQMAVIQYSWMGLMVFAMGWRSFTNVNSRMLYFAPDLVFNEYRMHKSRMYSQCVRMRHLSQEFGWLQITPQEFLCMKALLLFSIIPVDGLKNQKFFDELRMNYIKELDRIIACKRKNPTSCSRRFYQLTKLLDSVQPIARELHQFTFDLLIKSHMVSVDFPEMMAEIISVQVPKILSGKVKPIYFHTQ
Outline: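 Agonist-mode confirmation screen: human MDA-kb2 cells stably expressing luciferase under an MMTV promoter bearing AR and GR response elements, co-treated with 3.0uM nilutamide (final). Luminescence measured after 16hr compound incubation.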

Measured: Potency

CCOC(C)=O
not listed: [17] | [18]
inactive: all other assays above

CCCCCCCCC(CCCCCC)C(=O)O (stereo not given)
active: [4] 8.63 µM
not listed: [5] | [6] | [9] | [11] | [12] | [13] | [18]
inactive: all other assays above

NC(=O)c1ccncc1
not listed: [6] | [11]
inactive: all other assays above

CCOC(=O)c1ccc(O)c(O)c1
active: [2] 29.8 µM
not listed: [6] | [13] | [17] | [18]
inactive: all other assays above

O=[N+]([O-])c1cc(C2CCCCC2)c(O)c([N+](=O)[O-])c1
active: [2] 1.08 µM | [3] 24.3 µM | [9] 15.3 µM | [11] 24.3 µM
inactive: [1] | [4] | [18] | [5] | [7] | [8] | [14] | [15]

CC(CO)CO
not listed: [5] | [13] | [18]
inactive: all other assays above

CC1(C)S[C@@H]2[C@H](NC(=O)C(c3ccccc3)S(=O)(=O)O)C(=O)N2[C@H]1C(=O)O (stereo not given in full)
not listed: [5] | [12] | [13] | [18]
inactive: all other assays above

CC(C)c1nc(CN(C)C(=O)N[C@H](C(=O)N[C@@H](Cc2ccccc2)C[C@H](O)[C@H](Cc2ccccc2)NC(=O)OCc2cncs2)C(C)C)cs1
active: [4] 15 µM | [5] 21.1 µM | [9] 13.3 µM | [12] 29.8 µM | [13] 26.6 µM
not listed: [11] | [18]
inactive: all other assays above

Cc1cccc(O)c1N
active: [2] 15.5 µM | [11] 30.9 µM
not listed: [4] | [5] | [6] | [9] | [13] | [18]
inactive: all other assays above

CC(=O)NC1(c2cccc(F)c2)CCN(CC[C@@]2(c3ccc(Cl)c(Cl)c3)CN(c3ccccc3)C(=O)CO2)CC1
active: [2] 24.4 µM | [4] 24.4 µM | [5] 21.7 µM | [12] 38.7 µM | [13] 21.7 µM
not listed: [3] | [10] | [11] | [16] | [18]
inactive: all other assays above

CCOC(=O)/C=C/C(=O)OCC
not listed: [4] | [5] | [11] | [13] | [18]
inactive: all other assays above

CCOC(=O)c1ccc(OCCN2C[C@H](O)[C@@H](O)[C@H](O)[C@H]2CO)cc1
not listed: [18]
inactive: all other assays above

N#CCCN(CCO)CCO
not listed: [11] | [16] | [18]
inactive: all other assays above

C[C@H]1c2cccc(O)c2C(O)=C2C(=O)[C@]3(O)C(O)=C(C(N)=O)C(=O)[C@@H](N(C)C)[C@@H]3[C@@H](O)[C@@H]21
not listed: [7] | [8] | [10] | [11] | [16]
inactive: all other assays above

CCC(C)COC(C)=O (stereo not given)
not listed: [6] | [8] | [17] | [18]
inactive: all other assays above

O=C(/C=C/c1ccc(O)c(O)c1)O[C@@H]1C[C@@](OC(=O)/C=C/c2ccc(O)c(O)c2)(C(=O)O)C[C@@H](O)[C@@H]1O
not listed: [13] | [17] | [18]
inactive: all other assays above

COc1cc(C(=O)NC2CCN(C)CC2)ccc1Nc1ncc2c(n1)N(C1CCCC1)CC(F)(F)C(=O)N2C
active: [2] 0.112 µM | [4] 22.3 µM | [8] 11.2 µM
inactive: [1] | [18] | [6] | [10] | [17]

CC(C)COCC(CN(Cc1ccccc1)c1ccccc1)N1CCCC1 (stereo not given)
inactive: [1] | [6] | [9]
active: [2] 26.6 µM | [3] 26.6 µM | [4] 29.8 µM | [5] 21.1 µM

CC1=Nc2ccc3ccccc3c2C1(C)C
active: [2] 30.6 µM | [12] 12.2 µM | [13] 24.3 µM
not listed: [4] | [5] | [10] | [11] | [16]
inactive: all other assays above

Nc1ccc(N=Nc2ccccc2)c(N)c1
inactive: [2] | [6] | [10] | [12] | [13] | [14] | [15] | [16]
active: [1] 1.34 µM | [3] 26.7 µM | [4] 26.7 µM | [11] 47.5 µM

CNC(=O)c1cnn(-c2nc(N)c3ncn([C@@H]4O[C@H](CO)[C@@H](O)[C@H]4O)c3n2)c1
not listed: [5] | [6] | [12] | [13] | [18]
inactive: all other assays above

CCCCCC#CC(=O)OC
not listed: [4] | [17] | [18]
inactive: all other assays above

Brc1cc2ccccc2c2ccccc12
active: [4] 30.9 µM
not listed: [3] | [7] | [8] | [11] | [13] | [18]
inactive: all other assays above

C(=C\c1ccccc1)/c1ccccc1
not listed: [13] | [18]
inactive: all other assays above

C[C@]1(Cn2ccnn2)[C@H](C(=O)O)N2C(=O)C[C@H]2S1(=O)=O
not listed: [4] | [10] | [11] | [13] | [18]
inactive: all other assays above

O=c1c(O)c(-c2ccc(O)cc2)oc2cc(O)cc(O)c12
active: [2] 21.6 µM and 26 µM | [11] 5.19 µM
inactive: [1] | [3] | [7] | [8] | [10] | [14] | [15]

Cc1ccc(Cl)c(Nc2ccccc2C(=O)O)c1Cl
not listed: [4] | [5] | [11] | [12] | [16] | [17] | [18]
inactive: all other assays above
